High-throughput results (PubChem)
Shown are actives, neighbours in structure and some others; about 2.2% of the full set was active somewhere.
Myeloid diff MLP = induction of myeloid progenitor differentiation, primary screen, cell-based, flow cytometry, MLPCN library; ER-HoxA9 myeloid progenitors, lysozyme-GFP differentiation; calls only at 10 µM; 360,000 compounds, 1% hits;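 active = normalized GFP-positive differentiation at or above the plate's own cutoff, the solvent-only control mean plus 3 SD; inconclusive = no clear call, values can overlap the other calls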;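 note: cells exposed to compound for four days before flow analysis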
cardiac RTF act = cardiac RTF calcium sensitivity activators, primary screen, biochemical, IANBD-TnC fluorescence, EC20 calcium; IANBD-labeled TnC RTF fluorescence at EC20 calcium; 0% EC20 calcium, 100% full calcium; activation, % at 7.2 µM; 340,000 compounds, 0.24% hits;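 active = activation above the mean over all tested compounds plus 3 SD, cut at about 30% in these data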;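 note: rise in fluorescence read as greater calcium sensitivity of cardiac thin filaments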
RTF Ca sens inh = cardiac RTF calcium sensitivity inhibitors, primary screen, biochemical, IANBD-TnC fluorescence, EC70 calcium | AID 493244, 2011 | IANBD-labeled cardiac RTF, Ca2+ fluorescence | inhibition, % at 7.15 µM | Troponin I, cardiac muscle (Homo sapiens) + Troponin T, cardiac muscle (Homo sapiens) + … | 340,000 compounds, 0.12% hits;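 active = inhibition above the mean inhibition of all tested compounds plus 3 SD, cut at about 17% in these data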;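 note: assay run at fixed EC70 calcium of 1.6 mM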
CRFBP-R2 block = antagonists of CRF-BP/CRF-R2 complex, primary screen, cell-based, HEK293, calcium dye fluorescence, uHTS; CRF-induced calcium fluorescence; inhibition, % at 11.8 µM; 350,000 compounds, 0.59% hits;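 active = inhibition of the ligand-induced calcium signal above about 50% at the single tested concentration, limit read from the data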
CRFBP-R2 agonist = agonists of CRF-BP/CRF-R2 complex, primary screen, cell-based, HEK293, calcium dye fluorescence, uHTS. CRF-binding protein / CRF receptor 2 complex (human). calcium dye fluorescence (FLIPR); percent of saturating CRF peptide response. activation, % at 13.2 µM. 350,000 compounds, 0.46% hits;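 active = activation of at least 50%, plus an integration ratio under a set limit after plate pattern correction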;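 note: plate controls were neutral control wells without compound for no effect and CRF at EC100 for full effect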
Starred values were filed as active, the others as inactive; i = inactive; ? = inconclusive; nt = no result given; + = active, no number.

SMILES | Myeloid diff MLP | cardiac RTF act | RTF Ca sens inh | CRFBP-R2 block | CRFBP-R2 agonist
COc1ccc(C2C(C(=O)c3cccs3)=C(O)C(=O)N2c2nnc(C)s2)cc1OC (stereo not drawn) | i | 80* | -71 | -26 | 21
COC(=O)C1=NN(C(=O)c2ccccc2)C(C)(O)C1 (stereo not drawn) | i | -2 | 1 | 19 | -1
O=C(CNS(=O)(=O)c1cccs1)NCCc1ccc(Cl)cc1 | i | -6 | -24 | 56* | -2
COC(=O)[C@H]1[C@H]2C[C@@H]3c4[nH]c5cc(OC)ccc5c4CCN3C[C@H]2C[C@@H](OC(=O)c2cc(OC)c(OC)c(OC)c2)[C@@H]1OC | i | 14 | -2 | -41 | 5
Cc1cc(NC(=O)C(C)SCC(=O)N(C)CC(=O)Nc2ccccc2Br)no1 (stereo not drawn) | i | 5 | 4 | -13 | 0
CCn1cc(C(=O)NCc2ccco2)c(=O)c2cc(S(=O)(=O)N3CC(C)CC(C)C3)ccc21 (stereo not drawn) | + | 1 | -6 | 9 | 0
COc1cc(NC(=O)CCc2nnc3ccc(N4CCCCC4)nn23)cc(OC)c1OC | + | 3 | -9 | -1 | 0
Cn1c(Cn2nnc(-c3ccccc3)n2)nnc1SCc1ccccc1Cl | i | 1 | -11 | -6 | -1
COc1ccccc1N=Nc1c(O)[nH]c2ccc(Br)cc12 | + | 6 | -8 | -9 | 21
COCCN(Cc1cc2ccc(C)cc2[nH]c1=O)S(=O)(=O)c1ccccc1 | i | -4 | -9 | 0 | 2
CC(=O)c1ccc(N2CCN(S(=O)(=O)c3ccc4c(c3)NC(=O)CC(=O)N4)CC2)cc1 | + | -2 | 3 | 7 | 1
O=C(CSc1nnc(C2COc3ccccc3O2)o1)NC1CCCCC1 (stereo not drawn) | i | 0 | -2 | 54* | -2
S=C(N/N=C/c1cccc2ccccc12)Nc1cccc(Cl)c1 | i | -3 | -11 | -2 | 0
O=C(COc1ccccc1Cl)NCCCNC(=O)c1ccncc1 | i | -5 | -22 | -14 | 0
CN(C)CCCNc1c2ccccc2nc2ccccc12 | nt | -3 | -1 | 12 | 0
O=C(Nc1ccc2c(c1)OCO2)C1CCCN(S(=O)(=O)c2cccs2)C1 (stereo not drawn) | i | -4 | 0 | -4 | -2
COc1cccc(-c2nnc(NC(=O)c3ccc(S(=O)(=O)N4CC(C)OC(C)C4)cc3)o2)c1 (stereo not drawn) | + | 5 | -2 | -5 | 2
COc1ccc(/C=N/OCC(=O)N=Nc2c(O)[nH]c3ccc(Br)cc23)cc1 | i | -5 | 1 | 55* | -2
COc1cc(N=Nc2cccc(S(N)(=O)=O)c2)c2ccccc2c1N | + | -1 | -11 | -29 | 4
O=C(Nc1nnc(-c2ccco2)o1)c1ccc([N+](=O)[O-])s1 | + | 3 | -7 | -3 | -5
Cc1noc(C)c1COC(=O)c1cccc(S(=O)(=O)N2c3ccccc3CC2C)c1 (stereo not drawn) | i | 0 | -1 | 56* | 18
COC(=O)C(CCSC)NC(=O)C(NC(=O)C1CCC(C)CC1)C(C)C (stereo not drawn) | i | 1 | -8 | -7 | 1
Cc1ccc(C(=O)OCn2nnc3ccccc3c2=O)cc1[N+](=O)[O-] | i | 2 | 2 | 79* | -3
O=C(N/N=C/c1ccc([N+](=O)[O-])s1)c1cccc(Br)c1 | + | -2 | 2 | -28 | 3
Cn1c(N)c(C(=O)COC(=O)CNS(=O)(=O)c2ccc(Cl)c(Cl)c2)c(=O)n(C)c1=O | i | 2 | 1 | 65* | -2
SMILES | Myeloid diff MLP | cardiac RTF act | RTF Ca sens inh | CRFBP-R2 block | CRFBP-R2 agonist
Cc1cc(C)c2c(SC(C)C)nc(N)nc2n1 | i | 47* | -61 | -15 | 1
COc1cc2c3nnc(-c4ccc(F)cc4)c-3cn(Cc3ccccc3F)c2cc1OC | + | 5 | 0 | -1 | 0
OCCNc1c2ccccc2nc2c(F)c(F)c(F)c(F)c12 | nt | 6 | -29 | -113 | 69*
COc1ccc(N2CCN(C(=O)c3ccc(S(=O)(=O)N4CCOCC4)cc3)CC2)cc1 | + | 19 | -16 | 3 | 0
Cc1cc(OC(C)C(=O)NCc2cccnc2)c2c(C)cc(=O)oc2c1 (stereo not drawn) | i | 5 | -1 | -11 | 1
CCN(CC)CCNC(=O)c1cc2cc(Br)ccc2s1 | i | 3 | 4 | -4 | 2
O=C(Nc1cccc(S(=O)(=O)N2CCCC2)c1)c1cc(S(=O)(=O)N2CCOCC2)ccc1F | i | -17 | -2 | 8 | -1
CCN1C[C@@H]2[C@@H]3C(=O)N(Cc4ccccc4)C(=O)[C@@H]3[C@](C)(C1=O)N2C(=O)c1ccc(F)cc1 | i | -3 | 1 | 5 | 0
CCCOc1ccc(C(=O)NNC(=S)NC(=O)c2ccccc2)cc1 | i | -1 | -15 | -94 | 180*
COc1ccccc1OCCCOc1ccc(C)cc1Br | i | 3 | -7 | -8 | -1
CCC(CC)c1nnc(NC(=O)Cc2ccccc2[N+](=O)[O-])s1 | i | -3 | -2 | -26 | 7
CCCCNc1c(-c2ccc(OC)c(Sc3ccc(OC)cc3)c2)nc2cnccn12 | i | -4 | -5 | -9 | 5
Cc1ccc([N+](=O)[O-])cc1NC(=S)NC(=O)c1cccs1 | i | 3 | -6 | 21 | -3
COc1ccc(N(CC(=O)N/N=C/c2ccc3c(c2)OCO3)S(=O)(=O)c2ccc(NC(C)=O)cc2)cc1 | i | 3 | -1 | 54* | 1
Cc1csc(SCC(=O)Nc2ncc(Cl)c(C)c2Cl)n1 | i | 12 | 5 | 0 | 1
COCCN1CCC(CNCc2cn[nH]c2-c2ccc(C)c(C)c2)C1 (stereo not drawn) | i | -3 | -1 | -1 | 0
OCC[C@H]1C[C@@H](O)[C@H](O)[C@@]2(Cc3ccccc3CO2)O1 | i | 1 | -9 | 6 | 0
NC(=O)c1cc(S(=O)(=O)Nc2ccc(OC(F)(F)F)cc2)cs1 | i | 8 | -1 | -10 | 1
CCOC(=O)CNS(=O)(=O)c1cc(-c2n[nH]c(=O)c3ccccc23)ccc1C | i | 3 | 3 | -6 | 0
CN(CCO)S(=O)(=O)c1ccc2c(c1)C(=NNC(N)=O)c1cc(S(=O)(=O)N(C)CCO)ccc1-2 | i | -2 | -9 | 85* | 0
OCC(O)CN1CCN(c2ccccc2)CC1 (stereo not drawn) | + | -6 | 7 | 14 | 2
FC(F)(F)c1ccc(NC(=S)NC2CCCCC2)cc1 | + | 0 | -4 | -4 | 16
CCCCOc1ccc(/C(O)=C2/C(=O)C(=O)N(CCCOC)C2c2ccncc2)cc1 (stereo not drawn) | i | 7 | -14 | 11 | 2
ClC(Cl)(Cl)c1nc2ccccc2n2nncc12 | ? | 1 | -5 | 11 | 2
CCNC(=O)c1ccc(CSc2nc3ccccc3s2)cc1 | i | -3 | -8 | 2 | 1
